Assay outcomes: PubChem, National Center for Advancing Translational Sciences (NCATS)
TRHR ag = qHTS for Small Molecule Agonists and Allosteric Enhancers of Human TRH Receptor: Primary Screen for Agonists; activation, % at 2 µM; hit rate 0.18% among 360,000; Thyrotropin-releasing hormone receptor (Homo sapiens), P34981; AID 493084, 2011; TRHR cells, calcium flux fluo-8, FDSS agonist mode
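TRHR-expressing cells loaded with fluo-8 calcium dye; 23 nL library compound pin-transferred, kinetic FDSS fluorescence (Ex 480/Em 530) recorded about 180 s for agonist-induced calcium release, before a 10 nM TRH EC20 addition for potentiator mode.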
D1 antagonist = Antagonist of Human D 1 Dopamine Receptor: qHTS; D(1A) dopamine receptor (Homo sapiens), P21728; HEK293 TREx D1 cells, calcium flux, dopamine EC80; active compounds read low; activity change, negative = inhibition, % at 10 µM; hit rate 3.2% among 360,000; AID 504652, 2011; in the data active means activity change below about -30%
Target sequence (P21728 whole entry, looked up): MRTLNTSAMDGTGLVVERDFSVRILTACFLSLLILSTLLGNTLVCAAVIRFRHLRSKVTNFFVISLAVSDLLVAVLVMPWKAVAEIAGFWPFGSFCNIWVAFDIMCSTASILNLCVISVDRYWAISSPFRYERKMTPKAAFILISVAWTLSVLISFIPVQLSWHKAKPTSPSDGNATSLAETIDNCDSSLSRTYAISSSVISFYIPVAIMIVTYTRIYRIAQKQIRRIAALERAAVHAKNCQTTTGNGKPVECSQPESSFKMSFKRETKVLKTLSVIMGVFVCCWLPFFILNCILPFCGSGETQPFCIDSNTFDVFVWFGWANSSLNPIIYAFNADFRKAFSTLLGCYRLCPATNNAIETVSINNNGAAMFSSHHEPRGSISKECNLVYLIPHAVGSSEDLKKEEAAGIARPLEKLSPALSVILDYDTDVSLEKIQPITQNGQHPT
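Cells carrying a force-coupled, tetracycline-inducible human D1 receptor report calcium flux. Each well gets a 10 s baseline, compound with 180 s monitoring, then an EC80 dopamine stimulus with a second 180 s kinetic read.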
D1 agonist = Allosteric Agonists of the Human D1 Dopamine Receptor: qHTS; D(1A) dopamine receptor (Homo sapiens), P21728; activation, % at 2 µM; hit rate 1% among 360,000; AID 504660, 2011; HEK293 T-REx D1 cells, calcium flux, agonist mode
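Inducible HEK293 T-REx D1 cells, force-coupled to calcium signalling, were plated at 4000 cells/well with tetracycline and held overnight at 30 C. After no-wash calcium dye loading, compound-evoked calcium rise over 180 s flagged agonists.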
TRHR PAM = qHTS for Small Molecule Agonists and Allosteric Enhancers of Human TRH Receptor: Primary Screen for Enhancers. enhancement, % at 2 µM. Thyrotropin-releasing hormone receptor (Homo sapiens), P34981. TRHR cells, fluo-8 calcium fluorescence, EC20 TRH enhancement. hit rate 0.66% among 360,000; in the data active means enhancement above about 30%
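Enhancer read-out: after compound pinning and an initial kinetic agonist-mode read, an EC20 of TRH (10 nM final) was injected and fluo-8 calcium signal (Ex 480/Em 530) followed at 1 s/cycle for 100 cycles in TRHR-expressing cells.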
D1 potentiator = Potentiators of Human D1 Dopamine Receptor: qHTS | HEK293 TREx D1 cells, calcium flux, dopamine EC20 potentiation | AID 504651, 2011 | hit rate 0.036% among 360,000 | D(1A) dopamine receptor (Homo sapiens), P21728 | potentiation, % at 10 µM; in the data active means potentiation above about 30%
Numbers stand for hits. A selection: hits, their analogues and other compounds. The true share with any hit is near 4.6%. Unless noted, no stated cut-off is given here; in the data, active means activation above about 30%; inactive means the rest.

How did CCOc1nc(C)ccc1-c1noc(-c2ccco2)n1 do in these assays?
TRHR ag: inactive; D1 antagonist: inactive; D1 agonist: inactive; TRHR PAM: inactive; D1 potentiator: inactive

How did CNc1ncnc2sc(-c3ccccc3)cc12 do in these assays?
TRHR ag: inactive; D1 antagonist: -38; D1 agonist: inactive; TRHR PAM: inactive; D1 potentiator: inactive

How did CN1CCN(c2ncc(CN3C(=O)c4ccccc4C3=O)s2)CC1 do in these assays?
TRHR ag: inactive; D1 antagonist: inactive; D1 agonist: inactive; TRHR PAM: inactive; D1 potentiator: inactive

Results for O=C(N/N=C/C(c1ccccc1)c1ccccc1)c1ccccc1F ?
TRHR ag: inactive; D1 antagonist: inactive; D1 agonist: inactive; TRHR PAM: inactive; D1 potentiator: inactive

Results for CC(C)NC(=S)N1CCC(Cc2ccccc2)CC1 ?
TRHR ag: inactive; D1 antagonist: inactive; D1 agonist: inactive; TRHR PAM: inactive; D1 potentiator: inactive

Results for CC1Cc2cc(S(=O)(=O)CCC(=O)Nc3ccc(OC(F)(F)F)cc3)ccc2N1C(=O)C1CC1 (configuration not stated) ?
TRHR ag: inactive; D1 antagonist: inactive; D1 agonist: inactive; TRHR PAM: inactive; D1 potentiator: inactive

How did COc1ccc(CN2C3CCCC2CC(NC(=O)/C=C/c2ccccc2)C3)cc1 (configuration not stated) do in these assays?
TRHR ag: inactive; D1 antagonist: -51; D1 agonist: 77; TRHR PAM: inactive; D1 potentiator: inactive

What do the screens show for `Cc1ccc(C)c(-c2ccc(=O)n(C(C)C(=O)Nc3ccccc3C(F)(F)F)n2)c1` (configuration not stated)?
TRHR ag: inactive; D1 antagonist: inactive; D1 agonist: inactive; TRHR PAM: inactive; D1 potentiator: inactive

What do the screens show for `Cn1c(=O)oc2cc(S(=O)(=O)N3CCc4ccccc43)ccc21`?
TRHR ag: inactive; D1 antagonist: inactive; D1 agonist: 38; TRHR PAM: inactive; D1 potentiator: inactive

What do the screens show for `OC(COCCOc1ccc(Br)cc1)CN1CCN(Cc2ccccc2)CC1` (configuration not stated)?
TRHR ag: inactive; D1 antagonist: -31.2; D1 agonist: inactive; TRHR PAM: inactive; D1 potentiator: inactive

What do the screens show for `CC(=O)N1c2ccccc2C(=O)C1N1CCN(c2ccc(F)cc2)CC1` (configuration not stated)?
TRHR ag: inactive; D1 antagonist: -45.7; D1 agonist: inactive; TRHR PAM: inactive; D1 potentiator: inactive

What do the screens show for `Cc1nn(CCC(=O)NCc2ccc(Cl)cc2)c(=O)c2nn(-c3ccccc3)c(C)c12`?
TRHR ag: inactive; D1 antagonist: inactive; D1 agonist: inactive; TRHR PAM: inactive; D1 potentiator: inactive

How did c1ccc(N2CCN(Cc3nnc(-c4ccc5c(c4)OCO5)o3)CC2)cc1 do in these assays?
TRHR ag: inactive; D1 antagonist: inactive; D1 agonist: inactive; TRHR PAM: inactive; D1 potentiator: inactive

What do the screens show for `COc1ccc(C2(c3ccc(OC)cc3)NC(=O)N(CC(=O)Nc3ccccc3C)C2=O)cc1`?
TRHR ag: inactive; D1 antagonist: inactive; D1 agonist: inactive; TRHR PAM: 36; D1 potentiator: inactive

How did CC(NC(=O)c1sc2ncccc2c1-n1cccc1)c1ccccc1 (configuration not stated) do in these assays?
TRHR ag: inactive; D1 antagonist: inactive; D1 agonist: inactive; TRHR PAM: inactive; D1 potentiator: inactive

How did O=C(O)CCC(=O)N1N=C(c2cccs2)CC1c1cn(-c2ccccc2)nc1-c1ccccc1 (configuration not stated) do in these assays?
TRHR ag: inactive; D1 antagonist: inactive; D1 agonist: inactive; TRHR PAM: 34.3; D1 potentiator: inactive

How did Cc1ccccc1-c1ccc(C(=O)NCc2ccccc2)o1 do in these assays?
TRHR ag: inactive; D1 antagonist: -42; D1 agonist: inactive; TRHR PAM: inactive; D1 potentiator: inactive

How did CC(C)c1ccc2oc(-c3cc(NC(=O)c4cccnc4)ccc3Cl)nc2c1 do in these assays?
TRHR ag: inactive; D1 antagonist: inactive; D1 agonist: inactive; TRHR PAM: inactive; D1 potentiator: inactive

How did COc1ccc(CN(C)c2ccc(-c3nc(C)no3)cc2[N+](=O)[O-])cc1 do in these assays?
TRHR ag: inactive; D1 antagonist: inactive; D1 agonist: inactive; TRHR PAM: inactive; D1 potentiator: inactive

How did CC(C)(C)c1ccc(OCC(=O)NC(Cc2c[nH]c3ccccc23)C(=O)O)cc1 (configuration not stated) do in these assays?
TRHR ag: inactive; D1 antagonist: inactive; D1 agonist: 49; TRHR PAM: inactive; D1 potentiator: inactive

Results for COc1cnc(-c2ccccc2)nc1OC ?
TRHR ag: inactive; D1 antagonist: inactive; D1 agonist: inactive; TRHR PAM: inactive; D1 potentiator: inactive

Results for CCCCc1ccc(S(=O)(=O)N2CCN(C(=O)c3ccco3)CC2)cc1 ?
TRHR ag: inactive; D1 antagonist: -31; D1 agonist: inactive; TRHR PAM: inactive; D1 potentiator: inactive

How did COc1cc(NC(=O)c2cc(C)nc3c2c(C)nn3-c2ccccc2Cl)cc(OC)c1 do in these assays?
TRHR ag: inactive; D1 antagonist: inactive; D1 agonist: inactive; TRHR PAM: inactive; D1 potentiator: inactive

What do the screens show for `COCCNC(=O)CSc1nc2ccccc2c(=O)n1CC1CCCO1` (configuration not stated)?
TRHR ag: inactive; D1 antagonist: -75.8; D1 agonist: inactive; TRHR PAM: inactive; D1 potentiator: inactive

What do the screens show for `CC(NC(=O)c1ccc2c(c1)N(Cc1ccc(Cl)cc1)C(=O)c1ccccc1S2=O)c1ccccc1` (configuration not stated)?
TRHR ag: inactive; D1 antagonist: -34.7; D1 agonist: inactive; TRHR PAM: inactive; D1 potentiator: inactive

Results for O=C(NCCc1ccccc1)c1ccc(CSc2nc3ccncc3n2Cc2ccccc2)cc1 ?
TRHR ag: inactive; D1 antagonist: -31; D1 agonist: inactive; TRHR PAM: inactive; D1 potentiator: inactive

Results for COc1cc(OC)cc(N2C(=O)N(Cc3ccc(C(C)(C)C)cc3)c3ccccc3S2(=O)=O)c1 ?
TRHR ag: inactive; D1 antagonist: inactive; D1 agonist: inactive; TRHR PAM: inactive; D1 potentiator: inactive

Results for O=C(OCC#CCSc1nnc(-c2cccc3ccccc23)s1)c1cccs1 ?
TRHR ag: inactive; D1 antagonist: inactive; D1 agonist: inactive; TRHR PAM: inactive; D1 potentiator: inactive

Results for CCc1cccc(C)c1NC(=O)CCCn1nc(C)c2sc3ccccc3c2c1=O ?
TRHR ag: inactive; D1 antagonist: -38.6; D1 agonist: inactive; TRHR PAM: inactive; D1 potentiator: inactive

How did O=C(Cn1c(=O)n(-c2ccc(Cl)cc2)c(=O)c2c3c(sc21)CCCCC3)Nc1cccc(Cl)c1 do in these assays?
TRHR ag: inactive; D1 antagonist: inactive; D1 agonist: inactive; TRHR PAM: inactive; D1 potentiator: inactive
